Source: PubChem BioAssay AID1851 (National Center for Advancing Translational Sciences (NCATS), 2009)
Several values for one entry are separate records, joined by “and”; a condition that tells them apart may be missing. Equal values may be shown once. About 5,100 (32%) of roughly 16,000 compounds were called active. About 25% were inconclusive and are not listed. Calls come from the whole dose curve; as a rule, active = well fitted curve in the direction sought with a large enough effect; inconclusive = small, poorly fitted or top-dose-only effect, or effect the other way; inactive = no such curve, though single readings can be large or run the other way. This is one part of the list.

Target: Cytochrome P450 3A4 (Homo sapiens) (UniProt P08684)
Assay: Cytochrome panel assay with activity outcomes
Conditions: recombinant CYP, pro-luciferin dealkylation, luminescence, p450-cyp3a4; series mostly up to 57.1 µM; activity, negative = inhibition: at the top concentration
% is set by controls: 0 for no effect and ±100 for the full control effect.

Cytochrome P450 3A4 (Homo sapiens), sequence (P08684 whole entry, looked up): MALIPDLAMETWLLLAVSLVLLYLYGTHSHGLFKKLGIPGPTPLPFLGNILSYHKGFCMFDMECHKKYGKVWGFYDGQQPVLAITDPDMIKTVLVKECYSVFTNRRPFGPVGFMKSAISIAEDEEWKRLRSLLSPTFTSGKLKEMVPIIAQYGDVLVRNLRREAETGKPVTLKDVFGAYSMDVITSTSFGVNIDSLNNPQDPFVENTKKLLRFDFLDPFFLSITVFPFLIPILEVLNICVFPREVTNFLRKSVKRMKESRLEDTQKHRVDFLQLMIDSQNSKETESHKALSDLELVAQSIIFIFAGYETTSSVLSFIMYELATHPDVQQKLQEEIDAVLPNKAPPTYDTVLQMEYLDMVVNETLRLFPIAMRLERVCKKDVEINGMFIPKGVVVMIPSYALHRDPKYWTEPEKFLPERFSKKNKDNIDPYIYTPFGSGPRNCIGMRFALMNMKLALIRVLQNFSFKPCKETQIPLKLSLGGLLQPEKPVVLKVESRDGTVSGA

SMILES | activity, negative = inhibition | AC50
O=C(O)c1ccccc1NCn1c(=S)sc2ccccc21 | -19.2% [at 11.4 µM] (inactive) | –
COC(=O)Cn1nc(-c2ccccc2)n(-c2ccccc2)c1=S | 14.3% (inactive) | –
COc1ccc(NC(=O)CSc2nc(-c3ccc(C)cc3)cc(C(F)(F)F)c2C#N)cc1 | 0.258% [at 2.29 µM] (inactive) | –
Cc1cc(CC(=O)O)n(C)c1C(=O)c1ccc(Cl)cc1 | -11.7% [at 25.6 µM] (inactive) | –
O=c1ccc(NS(=O)(=O)c2ccc(Cl)cc2)cn1Cc1ccc(Cl)c(Cl)c1 | – | 5.62 µM (active)
CCn1c2ccccc2c2cc(NC(=O)CSc3nnc(-c4ccc(OC)c(OC)c4)n3N)ccc21 | – | 1 µM (active)
Cc1cc(C)cc(N(C(=O)C2CCCC2)C2C=CS(=O)(=O)C2)c1 (stereo not given) | -15.4% [at 2.29 µM] (inactive) | –
N=C(N)SCc1nc2ccccc2c(=O)n1-c1ccccc1Cl | -15.4% [at 2.29 µM] (inactive) | –
COc1cccc(Cn2c(=O)c(-c3cc(F)cc(F)c3)nc3cnc(N(C)C)nc32)c1 | -27.5% (inactive) | –
Oc1ccc(Cl)cc1C=Nc1cnc2ccccc2c1 | -12.5% [at 11.4 µM] (inactive) | –
Cc1ccc2nc(N3CCN(S(=O)(=O)c4ccc5c(c4)OCCO5)CC3)c(C#N)cc2c1 | – | 6.31 µM (active)
CCOC(=O)c1cnc2cc(-c3ccc(C)cc3)nn2c1-c1ccccc1 | – | 20 µM (active)
C[C@@H](CCCCC(=O)Nc1ccc(C(F)(F)F)cc1)NCCc1cnc[nH]1 | – | 5.01 µM (active)
CN(C)S(=O)(=O)Oc1ccsc1C(=O)Nc1ccc(Cl)cc1 | – | 15.8 µM (active)
CN1CCc2nc(N)nc(-c3nc(N)nc4c3CN(C)CC4)c2C1 | 3.49% [at 11.4 µM] (inactive) | –
CCOc1ccc(/C=N/Nc2nc(N3CCCC3)nc(N3CCCC3)n2)cc1OC | – | 12.6 µM (active)
CCCCN1C(=O)CC(Sc2ccccc2C(=O)O)C1=O (stereo not given) | -6.33% (inactive) | –
O=C(Nc1ccc(F)cc1)c1cc(S(=O)(=O)N2CCCCC2)cs1 | – | 14.1 µM (active)
COc1ccc(CCCC(=O)NC2CCCCC2)cc1 | – | 20 µM (active)
O=C(c1nn(Cc2ccccc2)c(=O)c2ccccc12)N1CCN(C/C=C/c2ccccc2)CC1 | – | 2.24 µM (active)
COc1ccc(-n2c(=O)c(-c3ccc(F)cc3)nc3cnc(N4CCOCC4)nc32)cc1 | -15.1% (inactive) | –
CCc1ccc(N(C(=O)c2snc(C(N)=O)c2N)C(C(=O)NCCC(C)C)c2c[nH]c3ccccc23)cc1 (stereo not given) | – | 3.98 µM (active)
COc1ccc2nc(N3CCCC(C(=O)NCCCN4CCN(C)CC4)C3)sc2c1 (stereo not given) | -20.9% (inactive) | –
NC(=O)/C(=N\OC(=O)c1ccco1)c1nc(-c2ccc(Br)cc2)cs1 | -10.3% (inactive) | –
C#CCCCO/N=C1/C[C@@H](O)[C@@H](O)[C@@H]2[C@H]3C(=O)N(c4ccc(F)cc4F)C(=O)[C@@H]3CC[C@@H]12 | – | 3.16 µM (active)

SMILES | activity, negative = inhibition | AC50
O=C(CSc1ccc(Cl)cc1)Nc1ccc(N2CCN(C(=O)c3ccc(Cl)cc3)CC2)cc1 | – | 0.891 µM (active)
C=CC[N+]1(CC#CCOC(c2ccccc2)c2ccccc2)CCOCC1 | -28.5% (inactive) | –
OC1CC2CC[C@H](C1)N2CCCN1c2ccccc2Sc2ccc(Cl)cc21 (stereo not given in full) | -4.29% [at 11.4 µM] (inactive) | –
COC(=O)c1cc(Br)c(=O)n(CCc2ccc(O)cc2)c1 | – | 15.8 µM (active)
CN(C)CCCn1c2ccccc2c2cnccc21 | -22.2% [at 11.4 µM] (inactive) | –
C[C@@H](c1ccccc1)N1C(=O)[C@H]2[C@@H]3[C@H](O)[C@H](O)CC(=O)[C@H]3CC[C@H]2C1=O | -24.3% [at 11.4 µM] (inactive) and -16.6% [at 11.4 µM] (inactive) | –
CCCCNC(=O)CCn1c(=S)[nH]c2cc3c(cc2c1=O)OCO3 | – | 3.98 µM (active)
CC(C)(C)NC(=O)Cn1nnc(-c2ccccc2NC(=O)c2cnccn2)n1 | – | 3.98 µM (active)
c1ccc(CCCNc2nnnc3ccccc23)cc1 | -29.6% [at 11.4 µM] (inactive) | –
O=C1Nc2ccccc2C1=Nc1cccc2ncccc12 | -14.3% [at 11.4 µM] (inactive) | –
CCCCNC(=S)NNC(=O)c1sccc1C | 1.58% [at 2.29 µM] (inactive) | –
CCOC(=O)c1c(NC(=O)CCC(=O)N2CCOCC2)sc2c1CC(C)(C)OC2 | – | 12.6 µM (active)
CO/N=C\[C@@H](NS(=O)(=O)c1ccc(C)cc1)[C@H](C)/C=C\CC(=O)OC | -67.3% [at 11.4 µM] (inactive) | –
N=C(N)SCCc1ccc(OCc2ccc([N+](=O)[O-])cc2)cc1 | -23.5% (inactive) | –
NCC[C@H](N)C(=O)O | -6.61% [at 11.4 µM] (inactive) | –
COc1ccc(-c2nc3cnc(OC)nc3n(Cc3cccc(OC)c3)c2=O)cc1 | – | 2.51 µM (active)
C[C@@H](/C=C\c1cccc(Oc2ccc(F)cc2)c1)N(O)C(N)=O | – | 1 µM (active)
CN1CCN(c2ncc3nc(-c4cc(F)cc(F)c4)c(=O)n(CCc4ccccc4)c3n2)CC1 | – | 25.1 µM (active)
O=C(Cn1cnc2c(oc3ccccc32)c1=O)NCc1ccco1 | -25.9% (inactive) | –
Cc1ccc(S(=O)(=O)NC(=O)Nc2ncn[nH]2)cc1 | -2.15% [at 11.4 µM] (inactive) | –
CCc1cc(C(=O)NNC(=S)NCC2CCCO2)cs1 (stereo not given) | -21.7% (inactive) | –
CC1CCN(c2ccccc2NC(=S)NC(=O)c2cccs2)CC1 | – | 15.8 µM (active)
CC(C)NC[C@@H](O)c1ccc(O)c2ncccc12 | -1.42% [at 11.4 µM] (inactive) | –
COC(=O)N1CCC2(CC1)CN(C(=O)Nc1cccc(C#N)c1)C2 | 13.1% (inactive) | –
O=c1c(-c2ccccc2)nc2cncnc2n1C1CC1 | -32.8% (inactive) | –
